# Bioassay records deposited in PubChem BioAssay by several laboratories.
# An excerpt weighted towards active compounds, which were near 1.6% of everything screened.
# PABP polyA inh: PABP poly(A) RNA binding inhibitors, primary screen, biochemical, fluorescence polarization, uHTS; inhibition, % at 35 µM; 1% of 290,000 active; AID 2014, 2009;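 also: calls also rest on retests at 20 µM and on dose response follow-up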
# eIF4E-4G inh: eIF4E–eIF4G protein interaction inhibitors, primary screen, biochemical, uHTS, TR-FRET, eIF4GI fragment; Eukaryotic translation initiation factor 4E (Mus musculus) + Eukaryotic translation …; TR-FRET eIF4E-eIF4GI(517-606) binding, 2 h; inhibition, % at 21.7 µM; 0.37% of 220,000 active;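 active = inhibition above about 30%, limit read from the data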;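 also: 0% = full FRET control wells and 100% = background wells lacking eIF4GI fragment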
# eIF4H FP inh: human eIF4H binding inhibitors, primary screen, translation initiation inhibitor project, biochemical, uHTS, fluorescence polarization | inhibition, % at 35 µM | 0.94% of 290,000 active | Eukaryotic translation initiation factor 4H (Homo sapiens), Q15056 | eIF4H fluorescence polarization binding assay;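 also: calls also rest on retests at 20 µM and on dose response follow-up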
# PERK inh: block of dimerizer-induced PERK translation repression, primary screen, PERK inhibitor project, CHO PERK-DD cells, SEAP luminescence, HTS; CHO PERK-DD fusion, SEAP luminescence translation reporter; inhibition, % at 5.6 µM; 0.17% of 220,000 active;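 active = inhibition above the mean inhibition of all tested compounds plus 3 SD, set separately per screening campaign, cut at about 2.9% in these data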;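 also: PERK kinase domain activated by AP20187 dimerizer at 100 nM; 0% = DMSO with dimerizer and 100% = rapamycin at 8.4 µM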
# Target sequence (Q9NZJ5 whole entry, looked up, the tested form may be a part): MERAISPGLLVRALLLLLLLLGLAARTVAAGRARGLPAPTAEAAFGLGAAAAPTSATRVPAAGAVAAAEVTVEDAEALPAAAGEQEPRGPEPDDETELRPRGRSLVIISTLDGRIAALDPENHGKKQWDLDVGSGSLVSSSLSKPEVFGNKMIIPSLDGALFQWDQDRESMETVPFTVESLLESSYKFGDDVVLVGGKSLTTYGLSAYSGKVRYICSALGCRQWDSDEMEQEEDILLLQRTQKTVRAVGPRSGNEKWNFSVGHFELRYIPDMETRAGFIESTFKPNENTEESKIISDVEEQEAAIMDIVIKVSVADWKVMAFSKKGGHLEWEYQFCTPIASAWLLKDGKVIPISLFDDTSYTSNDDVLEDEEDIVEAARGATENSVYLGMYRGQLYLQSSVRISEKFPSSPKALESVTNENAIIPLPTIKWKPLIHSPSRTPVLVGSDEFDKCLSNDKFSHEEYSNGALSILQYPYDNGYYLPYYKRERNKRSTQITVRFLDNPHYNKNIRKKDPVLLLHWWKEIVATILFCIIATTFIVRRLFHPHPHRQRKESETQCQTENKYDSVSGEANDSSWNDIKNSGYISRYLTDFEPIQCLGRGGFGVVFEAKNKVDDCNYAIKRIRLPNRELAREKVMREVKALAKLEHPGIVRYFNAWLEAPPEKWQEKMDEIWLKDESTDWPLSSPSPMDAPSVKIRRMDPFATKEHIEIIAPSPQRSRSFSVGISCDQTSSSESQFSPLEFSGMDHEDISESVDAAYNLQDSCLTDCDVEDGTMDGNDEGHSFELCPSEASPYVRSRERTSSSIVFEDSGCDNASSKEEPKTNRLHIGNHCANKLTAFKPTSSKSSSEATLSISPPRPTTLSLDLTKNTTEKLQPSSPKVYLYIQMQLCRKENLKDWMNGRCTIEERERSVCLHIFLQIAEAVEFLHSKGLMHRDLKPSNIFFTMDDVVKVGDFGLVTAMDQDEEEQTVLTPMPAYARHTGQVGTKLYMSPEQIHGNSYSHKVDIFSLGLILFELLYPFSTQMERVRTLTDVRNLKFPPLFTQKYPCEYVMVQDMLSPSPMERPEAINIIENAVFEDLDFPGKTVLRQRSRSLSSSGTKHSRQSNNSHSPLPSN
# MLLE-PAM2 inh: inhibitors of PABP1 MLLE–PAM2 peptide binding, primary screen, biochemical, fluorescence polarization, FITC-PAM2, GST-MLLE; inhibition, % at 20 µM; 0.36% of 360,000 active; in the data active = inhibition above about 35%, passing the limit was not always enough;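 also: plate controls were DMSO wells with GST-MLLE for no effect and wells lacking GST-MLLE protein for full effect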
# An asterisk follows results filed as active; ? = inconclusive; / = no result shown; [ ] = remark or other dose. Unless noted, no rule for the calls is given here.
SMILES,PABP polyA inh,eIF4E-4G inh,eIF4H FP inh,PERK inh,MLLE-PAM2 inh
CN(Cc1cc(=O)[nH]c2ccccc12)C(=O)c1ccccc1,-8,11,-8,1,7
CCOc1cc(/C=C2/C(=O)ON=C2C)ccc1OCc1ccc(F)cc1,0,1,-4,0,-51
Cc1c(C)n(O)c2ccc3nonc3c12,23,-4,30,1,-7
CCCCOc1ccc(C(=O)NCCCC(=O)N2CCCCC2)cc1,-5,-4,-4,-1,0
O=C(/C=C/c1cccs1)Nc1scc(-c2ccccc2)c1C(=O)O,3,92*,8,0,-4
Cc1ccc(-c2cc(C(=O)N/N=C/c3c[nH]c4ccccc34)n[nH]2)o1,59*,1,-10,1,-9
Cc1ccccc1-n1c(N)cc(=O)[nH]c1=S,-2,-3,-1,1,27
Fc1cccc(-c2cc3nc4c(c(N5CCN(c6cnccn6)CC5)n3n2)CCCC4)c1,/,/,/,0,/
COc1ccc(OC)c(-n2c(O)cnc2Nc2nc(C)cc(C)n2)c1,2,-2,0,-1,11
CC(=O)c1c(N2CCN(CCO)CC2)nc(=S)n(-c2ccccc2)c1C,41,0,?,-1,0
O=C(O)c1cccc(NC(=S)NC(=O)c2cccc(OCc3ccccc3)c2)c1,8,/,-9,/,40*
CC(=O)Nc1ccc(S(=O)(=O)NC(C)C(=O)NC(C)c2ccccc2)cc1 (stereo unspecified),8,-1,0,0,49*
O=C(C1CCCN1S(=O)(=O)c1cccc2nsnc12)N1CCCCCC1 (stereo unspecified),6,1,-6,0,0
Cc1cc(=O)oc2cc(OCc3ccc(C(=O)OCC(=O)NC4CCS(=O)(=O)C4)cc3)ccc12 (stereo unspecified),55*,7,99*,0,1
COc1cc(CN2CCN(Cc3cn(C)c4ccccc34)CC2CCO)cc(OC)c1 (stereo unspecified),-3,/,3,/,-8
CC(=O)c1cccc(NC(=S)NC(=O)c2ccccc2Br)c1,27,-4,-8,0,36*
Cc1cccc(N(C)C(=O)CCS(=O)(=O)c2cc3c(cc2Cl)NC(=O)CO3)c1,-3,/,-14,/,39*
CCOC(=O)C(=CNc1ccc(S(N)(=O)=O)cc1)C(=O)OCC,-2,-4,8,2,10
COc1ccccc1NC(=S)N(Cc1ccccc1)Cc1cccnc1,-4,4,2,0,-32
CCOC(=O)C(NC(C)=O)(OCc1ccc(F)cc1)C(F)(F)F (stereo unspecified),-2,-8,-1,2,0
O=C(CC1C(=O)NCCN1Cc1ccc(Cl)c(F)c1)NCC1CCOCC1 (stereo unspecified),8,90*,14,1,16
O=C(C1CCN(S(=O)(=O)N2CCCCC2)CC1)N1CCCCC1,8,1,-7,-1,-8
N#C/C(=N\Nc1ccc(S(=O)(=O)N2CCCCCC2)cc1)C(N)=S,4,-3,0,0,42*
N#CC(=C=[N-])c1nc2ccccc2nc1-[n+]1cccc(NC(=O)c2cccs2)c1,54*,-6,54*,1,-8
O=C(CCCOC(=O)c1ccc(O)cc1O)c1ccc(F)cc1,/,/,/,/,-4
SMILES,PABP polyA inh,eIF4E-4G inh,eIF4H FP inh,PERK inh,MLLE-PAM2 inh
Cc1ccc2c(c1)-c1c(ssc1=S)C(C)(C)N2C(=O)c1ccco1,-10,-1,1,0,48*
CC(C)(C)c1csc(NC(=O)CS(=O)(=O)c2ccccc2)n1,-2,/,-8,/,7
CCCn1nc(C(=O)NCc2ccccn2)c2ccccc2c1=O,-3,-6,2,0,7
O=C(OCc1cc(=O)n2c(n1)sc1ccccc12)c1ccc(O)cc1O,-2,33*,84,0,-25
Cc1ccc(NC(=O)c2c3c(nc4ccccc24)CCC3)cc1S(=O)(=O)N(C)C,28,22,72*,0,-19
CCSc1nnc(-c2cc(Br)ccc2NC(C)=O)c(=O)[nH]1,-3,96*,2,1,-4
COc1ccc(C(=O)NNC(=S)NC(=O)c2cccs2)cc1,2,/,12,/,19
CCN1CCc2c(sc(NC(=S)NC(=O)c3ccco3)c2C(N)=O)C1,50*,1,85*,1,-46
O=C(CCc1ccccc1)Nc1ccnn1C1CCN(Cc2ncc[nH]2)CC1,6,/,6,/,7
NS(=O)(=O)c1ccc(CCNCc2cc(Br)ccc2OCc2ccccc2)cc1,-9,3,-8,0,3
O=C(NCN1C(=O)C2C3C=CC(C3)C2C1=O)Nc1ccccn1 (stereo unspecified),8,4,7,0,0
Cc1ccc(C)c(NS(=O)(=O)c2ccc3[nH]c(=O)oc3c2)c1,42*,3,?,0,-7
Clc1ccccc1C(c1ccccc1)(c1ccccc1)n1ccnc1,9,3,1,0,-7
O=C1NN(c2ccc(Cl)c(Cl)c2)C(=O)/C1=C/c1cccc(OC(=O)c2cccs2)c1,56*,-5,82*,1,/
CCOC(=O)c1nnn(-c2nonc2-c2ccccc2)c1C,10,/,6,0,-12
CC(NC(=O)CSc1n[nH]c(=O)[nH]c1=O)C1CC2CCC1C2 (stereo unspecified),5,4,-8,1,-2
COc1nc(N(C)S(=O)(=O)c2ccc(C)cc2)nc(C)c1Cl,-4,9,7,0,5
CC(=O)c1cnc2nc(SCc3ccccc3C)nn2c1C,-1,/,3,/,14
CN(C)[C@@H]1C(=O)C(C(=O)NCN2CCCC2)=C(O)[C@@]2(O)C(=O)C3=C(O)c4c(O)cccc4[C@@](C)(O)C3CC12 (stereo partly specified),11,64*,96,2,/
O=C(CCO)c1ccc(O)cc1,51*,10,94*,1,-13
Cc1ccc2c(CC(=O)OCc3cc(=O)n4c(n3)sc3ccccc34)coc2c1,25,12,70*,2,-7
Oc1ccc(NCc2cccc(OCc3ccccc3)c2)cc1,36*,0,69,2,-24
C=CCNC(=O)c1cc2c(=O)n3cccc(C)c3nc2s1,7,/,-2,/,-5
CS(=O)(=O)c1ccc(C(=O)NCC(c2ccco2)N2CCCCC2)cc1 (stereo unspecified),1,-3,83*,0,0
CCCCCC#CCC#CCC#CCC#CCCCC(=O)O,10,36*,85*,1,/
O=C(NCCCO)/C(=C/c1ccco1)NC(=O)c1ccc(Br)o1,-6,11,58*,0,8
O=C(Nc1ccc(Cl)c(Cl)c1)Nc1nnc(-c2ccncc2)s1,0.7*,38*,74*,0,-6
